Source: PubChem BioAssay (EPA / NIEHS)
Values joined by “and” are separate entries in the source; they are usually repeats but may differ in a detail not shown here. Equal values may be shown once. More than one record can exist for a structure, and the calls need not agree. Active and inactive are the calls of the source. The calls were made as follows: active = hit-call score of the fitted dose curve at least 0.9, where 1 is the maximum; inactive = score below 0.9.

Read-out: Thrombomodulin, THBD (gene 7056)
Test: BSK_3C_Thrombomodulin: BioMAP Diversity Plus: 3C Assay for Thrombomodulin Biomarker Activity (AID 2283029)
Conditions: primary human endothelial cells (HUVEC); actives raise or lower the signal
Outline: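 HUVEC, 3C conditions; compound 24 h; thrombomodulin by ELISA; bidirectional curve fit vs DMSO baseline; parallel SRB total-protein staining for cytotoxicity.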

outcome, inactive:
O=C(c1ccccc1)c1ccccc1, C=CC(=C)CC/C=C(\C)CCC=C(C)C, CCCCCCCCCCCCOS(=O)(=O)O, COc1cc(OC)nc(NC(=O)NS(=O)(=O)Nc2ccccc2C(=O)N(C)C)n1, Oc1c(Cl)cc(Cl)cc1Sc1cc(Cl)cc(Cl)c1O

AC50, active:
O=C1OC2(c3ccccc31)c1cc(I)c(O)c(I)c1Oc1c2cc(I)c(O)c1I 7.01 µM, Oc1c(Cl)cc(Cl)cc1Sc1cc(Cl)cc(Cl)c1O 11.1 µM

Read-out: Urokinase-type plasminogen activator receptor (uPAR), PLAUR (gene 5329)
Test: BSK_4H_uPAR: BioMAP Diversity Plus: 4H Assay for Urokinase-type plasminogen activator receptor (uPAR) Biomarker Activity (AID 2283030)
Conditions: primary human endothelial cells (HUVEC); actives raise or lower the signal
Outline: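 Chemicals are dosed onto human vascular endothelial primary cells (umbilical vein). After 24 h, uPAR is read by ELISA. Gain or loss of signal is fitted relative to DMSO.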

outcome, inactive:
O=C(c1ccccc1)c1ccccc1, C=CC(=C)CC/C=C(\C)CCC=C(C)C, CCCCCCCCCCCCOS(=O)(=O)O, COc1cc(OC)nc(NC(=O)NS(=O)(=O)Nc2ccccc2C(=O)N(C)C)n1

AC50, active:
O=C1OC2(c3ccccc31)c1cc(I)c(O)c(I)c1Oc1c2cc(I)c(O)c1I 8.51 µM, Oc1c(Cl)cc(Cl)cc1Sc1cc(Cl)cc(Cl)c1O 20 µM and 9.97 µM

Read-out: Vascular endothelial growth factor receptor 2 (Homo sapiens) (UniProt P35968)
Test: BSK_4H_VEGFRII: BioMAP Diversity Plus: 4H Assay for Vascular endothelial growth factor receptor 2 (VEGFR2) Biomarker Activity (AID 2283031);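 as to AC50: cell-surface VEGFR2 protein level quantified by ELISA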
Conditions: primary human endothelial cells (HUVEC); actives raise or lower the signal
Outline: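 VEGFRII levels on human vascular endothelial primary cells were determined by ELISA at 24 hours post-dosing, with gain- or loss-of-signal fitted against DMSO controls.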

outcome, inactive:
O=C(c1ccccc1)c1ccccc1, C=CC(=C)CC/C=C(\C)CCC=C(C)C, CCCCCCCCCCCCOS(=O)(=O)O, COc1cc(OC)nc(NC(=O)NS(=O)(=O)Nc2ccccc2C(=O)N(C)C)n1

AC50, active:
O=C1OC2(c3ccccc31)c1cc(I)c(O)c(I)c1Oc1c2cc(I)c(O)c1I 3.36 µM, Oc1c(Cl)cc(Cl)cc1Sc1cc(Cl)cc(Cl)c1O 5.09 µM and 4.99 µM
